# Where “and” joins values, the source holds several entries; their conditions need not be identical. Equal entries are not always repeated. For some of these results: Potency and affinity values are given separately. Calls of active or inactive are those of the source. Rule as the data show it, unless noted: active = parasite load remaining mostly below about 12% (no sharp cut-off); inactive = mostly above about 10%.
# Assays:
# [1] = P. berghei load reduction in hepatocytes – cell-based, HepG2, luciferase luminescence, HepG2 viability, primary screen (AID 624349);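 also: 100% = mean of DMSO negative control wells on the same plate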; conditions: P. berghei liver stage in HepG2, luciferase luminescence, concentration not given here; parasite load remaining: stronger effect = lower value; viability: measured here: HepG2 viability without parasites
# [2] = biological target: 6-phosphogluconate dehydrogenase, decarboxylating (Homo sapiens) (UniProt P52209); assay: inhibition of human phosphogluconate dehydrogenase – biochemical, recombinant enzyme, NADPH absorbance, primary screen (AID 1159550;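 active = at least 20% inhibition of 6-phosphogluconate dehydrogenase activity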); conditions: recombinant 6PGD, NADPH absorbance 341 nm; at 10 µM; stronger effect = higher value
# 6-phosphogluconate dehydrogenase, decarboxylating (Homo sapiens), sequence (P52209 whole entry, looked up): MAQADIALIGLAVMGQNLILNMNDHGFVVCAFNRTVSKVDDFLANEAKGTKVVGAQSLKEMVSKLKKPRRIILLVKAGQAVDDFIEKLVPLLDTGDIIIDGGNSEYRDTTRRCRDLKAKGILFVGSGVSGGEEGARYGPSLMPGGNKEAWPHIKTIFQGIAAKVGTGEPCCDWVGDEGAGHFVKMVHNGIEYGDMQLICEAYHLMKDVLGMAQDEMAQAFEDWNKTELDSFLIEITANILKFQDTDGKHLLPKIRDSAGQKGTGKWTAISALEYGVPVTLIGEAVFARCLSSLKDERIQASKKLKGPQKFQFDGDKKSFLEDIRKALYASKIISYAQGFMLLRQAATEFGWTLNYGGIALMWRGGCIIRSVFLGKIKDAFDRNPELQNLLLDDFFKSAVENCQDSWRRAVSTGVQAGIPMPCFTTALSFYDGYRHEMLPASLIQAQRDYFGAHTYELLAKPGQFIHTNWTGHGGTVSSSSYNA
# [3] = EMT-state selective cytotoxicity in co-culture – imaging, PC-3E GFP, TEM4-18 mCherry, primary screen (AID 1345086;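 active = compounds killing one labelled cell type while sparing the other, by normalised counts and ratio limits, not self-fluorescent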;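 as to all read-outs here: cells exposed to compound for 72 h before imaging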;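 as to red/green cell ratio (normalised): normalised mesenchymal count divided by normalised epithelial count so high means epithelial killing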); conditions: PC-3E GFP / TEM4-18 mCherry co-culture, imaging cell counts, at 1 µM; for red/green cell ratio (normalised): actives lie on both sides, counts scaled to control wells, 1 = unselective
# [4] = viability loss with induced miR-34 in A549 – imaging, A549 dox-inducible miR-34, nuclei and caspase counts, primary screen (AID 1347080;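 active = compounds whose cell count with miR-34 switched on is under 0.7 times the count with it off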); conditions: A549 miR-34 inducible, Hoechst nuclei count, 48 h
# [5] = blockers of polyQ-driven CASP3 activation – cell-based (AID 1583); conditions: polyglutamine-induced caspase-3 activation, cell assay; stronger effect = higher value;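 tested at 10 µM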
# [6] = yeast 75Q aggregation reduction – 75Q-TubU reporter (AID 1593); conditions: Yeast 75Q polyglutamine aggregation reporter
# [7] = restoration of touch response, mutant HTT neurons – whole organism, C. elegans mechanosensory neurons, N-terminal huntingtin (AID 1599); conditions: C. elegans polyQ-huntingtin mechanosensory neurons, stronger effect = higher value
# [8] = blockers of cytochrome c efflux from mitochondria – biochemical, purified mitochondria (AID 1603); conditions: stronger effect = lower value;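 also: mouse liver mitochondria challenged with calcium chloride; signal normalized to the plate average as 100%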
# [9] = polyglutamine aggregate formation blockers (AID 1604); conditions: polyglutamine-induced protein aggregation inhibition assay; stronger effect = higher value; tested at 2.5 µM
# [10] = glutamate transport activators, MN-1 cells, MN-1 cell line (AID 1612); conditions: MN-1 motor neuron cells, stronger effect = higher value;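 also: tested at 1 µM final; 0% = mean of DMSO vehicle wells on each plate; positive means more glutamate uptake than control and negative means less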
# [11] = GFP-Q80 aggregate reduction, neuronal-like cells, cell-based, NGF-treated PC12, GFPQ80 (AID 1614); conditions: PC12 NGF-treated GFP-polyQ80 inclusion reduction;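 also: lower means fewer inclusions and 0 means no inclusions at all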
# [12] = 75Q-TubH aggregate inhibition, S. cerevisiae, yeast (AID 1616); conditions: S. cerevisiae 75Q-TubH polyglutamine aggregation suppression; stronger effect = higher value
# [13] = biological target: NAD(+) hydrolase SARM1 (Homo sapiens) (UniProt Q6SZW1); assay: blocking NAD cleavage by SARM1 SAM-TIR – cell lysate, NAD-Glo luminescence (AID 1508614;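 active = compound whose remaining NAD level is above about 45 nM, limit read from the data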;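 also: higher remaining NAD means stronger inhibition of SARM1 NADase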); conditions: SAM-TIR HEK293T lysate NADase, at 1 µM, stronger effect = higher value
# NAD(+) hydrolase SARM1 (Homo sapiens), sequence (Q6SZW1 whole entry, looked up): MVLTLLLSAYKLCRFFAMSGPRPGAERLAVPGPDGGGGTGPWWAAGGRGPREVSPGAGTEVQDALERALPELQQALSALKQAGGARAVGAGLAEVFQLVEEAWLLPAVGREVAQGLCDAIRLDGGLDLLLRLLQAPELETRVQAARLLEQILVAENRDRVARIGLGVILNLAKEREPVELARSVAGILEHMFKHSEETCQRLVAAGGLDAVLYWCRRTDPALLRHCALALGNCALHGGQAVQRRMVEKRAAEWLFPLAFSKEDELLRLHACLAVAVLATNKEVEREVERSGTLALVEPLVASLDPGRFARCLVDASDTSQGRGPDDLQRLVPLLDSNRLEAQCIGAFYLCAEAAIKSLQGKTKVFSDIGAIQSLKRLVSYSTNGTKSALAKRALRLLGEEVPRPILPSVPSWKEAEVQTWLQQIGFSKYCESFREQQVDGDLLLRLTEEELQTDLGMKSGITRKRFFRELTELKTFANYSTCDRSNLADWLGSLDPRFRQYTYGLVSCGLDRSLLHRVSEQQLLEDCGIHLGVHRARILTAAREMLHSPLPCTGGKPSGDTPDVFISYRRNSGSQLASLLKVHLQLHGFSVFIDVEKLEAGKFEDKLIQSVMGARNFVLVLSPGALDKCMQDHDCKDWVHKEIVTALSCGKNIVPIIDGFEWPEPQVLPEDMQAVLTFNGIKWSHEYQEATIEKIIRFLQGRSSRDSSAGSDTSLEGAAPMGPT
# [14] = compounds altering viability of human ES cells (AID 493140; call rule not given here;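 also: cells exposed to compounds for four days before counting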); conditions: human embryonic stem cell survival screen; stronger effect = higher value
# [15] = biological target: Mitogen-activated protein kinase 7 (Homo sapiens) (UniProt Q13164); assay: Gal4-ERK5 driven luciferase induction – cell-based, HTS, primary screen (AID 1508626;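 active = luciferase signal above three times the same-plate solvent-only control wells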;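 also: luciferase driven by Gal4-ERK5 fusion binding five Gal4 sites before minimal TATA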); conditions: HeLa Gal4-ERK5 transactivation, 18 h, at 5 µM, stronger effect = higher value
# Mitogen-activated protein kinase 7 (Homo sapiens), sequence (Q13164 whole entry, looked up, the tested form may be a part): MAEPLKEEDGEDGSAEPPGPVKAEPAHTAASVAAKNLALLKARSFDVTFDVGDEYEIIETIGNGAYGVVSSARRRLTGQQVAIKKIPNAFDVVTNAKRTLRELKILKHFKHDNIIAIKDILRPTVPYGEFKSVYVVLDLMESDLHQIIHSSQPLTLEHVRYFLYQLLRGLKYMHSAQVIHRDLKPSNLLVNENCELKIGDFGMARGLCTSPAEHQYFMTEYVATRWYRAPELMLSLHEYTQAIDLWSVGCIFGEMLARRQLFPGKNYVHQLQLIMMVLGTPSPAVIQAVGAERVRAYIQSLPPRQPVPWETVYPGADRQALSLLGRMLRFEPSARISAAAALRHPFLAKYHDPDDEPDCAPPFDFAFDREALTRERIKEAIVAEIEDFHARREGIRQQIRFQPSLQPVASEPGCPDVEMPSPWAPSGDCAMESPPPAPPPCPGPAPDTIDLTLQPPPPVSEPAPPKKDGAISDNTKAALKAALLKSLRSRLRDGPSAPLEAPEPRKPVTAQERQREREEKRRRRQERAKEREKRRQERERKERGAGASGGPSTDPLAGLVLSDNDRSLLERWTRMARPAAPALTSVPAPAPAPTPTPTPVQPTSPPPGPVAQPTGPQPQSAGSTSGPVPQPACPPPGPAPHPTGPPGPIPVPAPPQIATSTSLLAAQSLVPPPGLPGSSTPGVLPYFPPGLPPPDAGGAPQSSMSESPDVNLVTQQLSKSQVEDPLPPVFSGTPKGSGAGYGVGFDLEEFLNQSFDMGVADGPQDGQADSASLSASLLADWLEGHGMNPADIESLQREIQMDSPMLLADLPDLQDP
# [16] = measured here: epithelial PC-3E GFP cell survival
# [17] = measured here: mesenchymal TEM4-18 mCherry cell survival
# [18] = stronger effect = lower value, cell number ratio, induced over uninduced
# [19] = measured here: relative caspase fold change +Dox/-Dox
# [20] = measured here: total cells with miR-34 induction, stronger effect = lower value
# [21] = measured here: total cells without miR-34 induction
smiles,measurement,setting,value
CO[C@H]1/C=C/O[C@@]2(C)Oc3c(C)c(O)c4c(O)c(c5c(nc6cc(C)ccn65)c4c3C2=O)NC(=O)/C(C)=C\C=C\[C@H](C)[C@H](O)[C@@H](C)C(O)[C@@H](C)[C@H](OC(C)=O)[C@@H]1C (stereo partly drawn),parasite load remaining,[1],51.2% (inactive)
same,viability,[1],113%
same,inhibition,[2],-0.37% (inactive)
same,red/green cell ratio (normalised),[3],1.15 (inactive)
same,normalised cell number,[3]; [16],1.21
same,normalised cell number,[3]; [17],1.39
same,fold change,[4]; [18],0.902 (inactive)
same,fold change,[4]; [19],2.53
same,cell count,[4]; [20],11500
same,cell count,[4]; [21],12700
COc1ccc2c(c1OC)C(=O)O[C@H]2[C@H]1c2c(cc3c(c2OC)OCO3)CCN1C,parasite load remaining,[1],93.3% (inactive) and 73.1% (inactive)
same,viability,[1],64.7% and 94.8%
same,inhibition,[2],4.17% (inactive)
same,red/green cell ratio (normalised),[3],1.15 (inactive)
same,normalised cell number,[3]; [16],1.08
same,normalised cell number,[3]; [17],1.24
same,fold change,[4]; [18],0.877 (inactive)
same,fold change,[4]; [19],1.33
same,cell count,[4]; [20],8940
same,cell count,[4]; [21],10200
O=C(O)CN(CCN(CC(=O)O)CC(=O)O)CC(=O)O,inhibition,[5],13.2%
same,score,[6],1.69
same,rescue above control,[7],-6.51
same,cytochrome c release ratio,[8],0.54
same,inhibition of aggregation,[9],72.4%
same,glutamate uptake change,[10],-23.4%
same,inclusion score,[11],1.5
same,aggregation suppression score,[12],1.43
same,parasite load remaining,[1],74.6% (inactive) and 69.8% (inactive)
same,viability,[1],73.4% and 97.7%
same,inhibition,[2],8.13% (inactive)
same,red/green cell ratio (normalised),[3],1.05 (inactive) and 0.92 (inactive)
same,normalised cell number,[3]; [16],1.05 and 1.23
same,normalised cell number,[3]; [17],1.11 and 1.13
same,fold change,[4]; [18],0.899 (inactive)
same,fold change,[4]; [19],3.42
same,cell count,[4]; [20],11600
same,cell count,[4]; [21],12900
same,remaining NAD,[13],10 nM (inactive)
COc1cc2cc3c4cc(OC)c(OC)cc4cc[n+]3c(C)c2cc1OC,survival,[14],0.333 (inactive)
same,parasite load remaining,[1],91.2% (inactive) and 45.3% (inactive) and 68.5% (inactive)
same,viability,[1],98.6% and 66.5% and 73.3%
same,inhibition,[2],13.7% (inactive)
same,red/green cell ratio (normalised),[3],0.8 (inactive)
same,normalised cell number,[3]; [16],1
same,normalised cell number,[3]; [17],0.8
same,fold change,[4]; [18],0.879 (inactive)
same,fold change,[4]; [19],1.23
same,cell count,[4]; [20],8980
same,cell count,[4]; [21],10200
same,luciferase signal,[15],72 AU (inactive)
CC(C)c1nc(N(C)S(C)(=O)=O)nc(-c2ccc(F)cc2)c1/C=C/[C@@H](O)C[C@@H](O)CC(=O)O,parasite load remaining,[1],73.5% (inactive) and 60.1% (inactive)
same,viability,[1],86.4% and 101%
same,inhibition,[2],1.44% (inactive)
same,red/green cell ratio (normalised),[3],0.94 (inactive)
same,normalised cell number,[3]; [16],1.08
same,normalised cell number,[3]; [17],1.02
same,fold change,[4]; [18],0.858 (inactive)
same,fold change,[4]; [19],2.33
same,cell count,[4]; [20],12000
same,cell count,[4]; [21],13900
same,remaining NAD,[13],10 nM (inactive)
same,luciferase signal,[15],48 AU (inactive)
NC[C@@H]1CC[C@@H](N)[C@@H](O[C@H]2[C@H](O)[C@@H](O[C@H]3O[C@H](CO)[C@@H](O)[C@H](N)[C@H]3O)[C@H](N)C[C@@H]2N)O1,inhibition,[2],-2.83% (inactive)
same,red/green cell ratio (normalised),[3],1.19 (inactive)
same,normalised cell number,[3]; [16],0.9
same,normalised cell number,[3]; [17],1.07
same,remaining NAD,[13],10 nM (inactive)
C[n+]1c2cc(N)ccc2cc2ccc(N)cc21,score,[6],0.44
same,rescue above control,[7],0
same,cytochrome c release ratio,[8],0.97
same,inhibition of aggregation,[9],91.3%
same,glutamate uptake change,[10],14.1%
same,aggregation suppression score,[12],0.101
same,parasite load remaining,[1],25.5% (inactive) and -0.145% (inactive)
same,viability,[1],41.9% and 34.3%
same,inhibition,[2],-0.987% (inactive)
same,red/green cell ratio (normalised),[3],0.5 (active)
same,normalised cell number,[3]; [16],0.8
same,normalised cell number,[3]; [17],0.4
same,fold change,[4]; [18],1.05 (inactive)
same,fold change,[4]; [19],0.642
same,cell count,[4]; [20],1590
same,cell count,[4]; [21],1510
same,remaining NAD,[13],10 nM (inactive)
same,luciferase signal,[15],24 AU (inactive)
NC(N)=O,inhibition,[5],5.74%
same,score,[6],1.17
same,rescue above control,[7],4.79
same,cytochrome c release ratio,[8],1.04
same,inhibition of aggregation,[9],43.7%
same,glutamate uptake change,[10],-1.11%
same,inclusion score,[11],2
same,aggregation suppression score,[12],1.21
same,parasite load remaining,[1],107% (inactive) and 54.8% (inactive)
same,viability,[1],72.7% and 99.5%
same,inhibition,[2],-2.6% (inactive)
same,red/green cell ratio (normalised),[3],0.95 (inactive)
same,normalised cell number,[3]; [16],1.22
same,normalised cell number,[3]; [17],1.16
same,fold change,[4]; [18],0.93 (inactive)
same,fold change,[4]; [19],2.44
same,cell count,[4]; [20],12300
same,cell count,[4]; [21],13300
same,remaining NAD,[13],10 nM (inactive)
same,luciferase signal,[15],52 AU (inactive)
COc1ccc2cc([C@H](C)CO)ccc2c1,parasite load remaining,[1],184% (inactive) and 65% (inactive)
same,viability,[1],85.1% and 144%
same,inhibition,[2],2.43% (inactive)
same,red/green cell ratio (normalised),[3],1.04 (inactive)
same,normalised cell number,[3]; [16],1.15
same,normalised cell number,[3]; [17],1.2
same,fold change,[4]; [18],0.861 (inactive)
same,fold change,[4]; [19],3.55
same,cell count,[4]; [20],11000
same,cell count,[4]; [21],12800
same,remaining NAD,[13],10 nM (inactive)
same,luciferase signal,[15],32 AU (inactive)
